Source: ChEMBL document CHEMBL3988442, “University of Dundee, Small-Polar-MMV Screening Library” (2021)

Columns and labels:
[1] = biological target: T1, Aspartate--tRNA(Asp/Asn) ligase (Mycobacterium tuberculosis (strain ATCC 25618 / H37Rv)) (UniProt P9WFW3); experiment: Assay for Asp RNA synthetase-1 from Mycobacterium tuberculosis; assay type: functional; parameters: scale not given: direction of the effect not stated beside the values; conditions: 30 µM; also: in the data most compounds retested in dose-response had high values
T1 sequence (whole entry): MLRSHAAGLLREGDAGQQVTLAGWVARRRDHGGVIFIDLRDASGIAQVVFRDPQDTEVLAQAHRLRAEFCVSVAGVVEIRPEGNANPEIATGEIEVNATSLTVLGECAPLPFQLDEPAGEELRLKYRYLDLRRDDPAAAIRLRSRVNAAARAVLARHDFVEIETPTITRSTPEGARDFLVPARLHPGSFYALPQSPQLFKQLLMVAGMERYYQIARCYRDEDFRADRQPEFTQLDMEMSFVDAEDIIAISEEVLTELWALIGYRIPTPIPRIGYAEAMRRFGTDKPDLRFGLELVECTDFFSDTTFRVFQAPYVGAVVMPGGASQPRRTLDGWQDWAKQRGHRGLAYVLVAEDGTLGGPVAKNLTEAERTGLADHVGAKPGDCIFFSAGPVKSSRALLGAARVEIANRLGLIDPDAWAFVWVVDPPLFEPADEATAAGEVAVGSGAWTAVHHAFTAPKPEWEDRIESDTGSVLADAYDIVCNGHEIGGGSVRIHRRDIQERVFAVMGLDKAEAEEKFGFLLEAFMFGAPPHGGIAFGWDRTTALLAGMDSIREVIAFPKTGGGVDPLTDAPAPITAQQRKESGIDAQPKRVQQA

[2] = biological target: Shiga toxin 2 (Escherichia coli O157:H7) (UniProt P09385+P09386); experiment: E. coli 0.157:H7 Shiga Toxin SOP - stx2 screening assay; assay type: functional; parameters: scale not given: direction of the effect not stated beside the values; conditions: 30 µM

| Compound | Percent Effect [1] [%] | Percent Effect [2] [%] |
| --- | --- | --- |
| COc1ccc(CN2CCN(C(C)=O)CC3(CC(=O)N(C)C3)C2)cc1 (stereo unspecified) | 1.68 | -5.8 |
| O=C1CC(NCc2ccncc2)CN1Cc1cccc(F)c1 (stereo unspecified) | 2.73 | -1.08 |
| FC1(F)CCN(Cc2cccnc2)CC12CCN(c1ccccn1)C2 (stereo unspecified) | 1.91 | 4.74 |
| Cc1ccc(Cl)cc1C(=O)N1CCC2(CC1)c1ccccc1[C@@H](N)[C@@H]2O | -0.814 | -5.92 |
| CCc1ncncc1C(=O)NCCN1CCC(C)CC1 | -3.79 | 5.13 |
| COCCN1CCC2(CC1)CC(COC)N(c1ncccn1)C2 (stereo unspecified) | 0.446 | -9.07 |
| Cc1cc(N2CCCC2c2cnccn2)ncn1 (stereo unspecified) | 0.908 | 9.94 |
| CCc1cnc(CN(C(C)=O)C2CCN(CCc3cccs3)C2)o1 (stereo unspecified) | -1.49 | 21.4 |
| CN1CCCN(C(=O)c2ccc3c(c2)nc(N2CCOCC2)n3C)CC1 | -3.09 | -5.95 |
| CC1CN(C(=O)c2ccn(-c3cccc(Cl)c3)n2)CCO1 (stereo unspecified) | -3.19 | -15 |
| Cc1ccccc1CS(=O)(=O)CC(=O)NC1CCCCNC1=O (stereo unspecified) | -3.58 | -14.7 |
| CC(=O)N1CCC2(CCCN(Cc3ccc(Cl)c(C(F)(F)F)c3)C2)C1 (stereo unspecified) | 6.54 | 4.87 |
| O=C(NCCCn1cncn1)N1CCCC(N2CCCC2)C1 (stereo unspecified) | 3.5 | 0.153 |
| Cc1nc(C)n(CC2CCCN(c3ncnc4c3CCC4)C2)n1 (stereo unspecified) | 2.14 | 15.3 |
| COc1ncccc1NC(=O)C1CCS(=O)(=O)C1 (stereo unspecified) | -3.61 | -37.8 |
| CN(Cc1cccnc1)C1CC2(CCN(c3ccccn3)CC2)C1 | 2.16 | -47.1 |
| CN(CCOc1cccc(CN)c1)C1CCOCC1 | -0.881 | -50.4 |
| O=C(c1cnccn1)N1CCOC2(CCN(Cc3ccsc3)CC2)C1 | -1.8 | -12.9 |
| CCc1nnc(CN(C)c2nc(C3CCCC3)nc3c2cnn3C)o1 | -4.57 | 13.2 |
| COc1ccccc1CC(=O)N1CCC(NCc2c[nH]nc2C)CC1 | 4.54 | 17.4 |
| COCC(=O)N1CC[C@@H]2CN(Cc3cccc(Cl)c3)S(=O)(=O)[C@@H]2CC1 | 3.55 | -12.7 |
| COc1cc(C)nc(N2CCN(C(=O)CCc3nccs3)CC2)n1 | 2.87 | -3.5 |
| OC1(Cn2ccc3ccncc32)CCN(Cc2ccccn2)CC1 | -0.402 | -26.5 |
| Cc1nn(C)c(C)c1C1CCCN1Cc1cccc(C(=O)N(C)C)c1 (stereo unspecified) | -0.742 | -11.2 |
| c1csc(-c2noc(CCCN3CCCC3Cn3cccn3)n2)c1 (stereo unspecified) | -1.67 | 15.3 |
| NC(=O)C1(CCCc2cccnc2)CCCN(c2ncccn2)C1 (stereo unspecified) | -0.456 | -4.97 |
| O=C(O)c1nnn(Cc2cccc(C(F)(F)F)c2)c1-c1cccnc1 | -1.36 | -46.6 |
| Cc1ccc(C(=O)N2CCc3c(CNS(C)(=O)=O)cncc3C2)o1 | 9.11 | -21 |
